These results are taken from PubChem BioAssay AID651602 (The Scripps Research Institute Molecular Screening Center, 2012).

The whole screen tested about 360,000 compounds, of which about 950 (0.26%) were called active. For the sample, actives were picked, then their nearest neighbours and some compounds at random. Unmarked numbers belong to inactive results. Cut-off read from the data, not from the text of the source: active = inhibition above about 11%; inactive = the rest.

The inhibition is the change of the read-out against control, counted positive when it falls.

The test in a line: growth loss of phage-infected E. coli, primary screen, RecBCD inhibitor project, absorbance, with phage, HTS (AID 651602). Conditions: at 11.9 µM, stronger effect = higher value.
For the compound `COc1ccc(-c2ccc3c(n2)CCCN3S(=O)(=O)c2ccc(C)cc2)cc1`, the inhibition is 4.42%.

For the compound `O=C(Nc1ccc(C2CC2(Cl)Cl)cc1)c1cccc([N+](=O)[O-])c1` (centres undefined), the inhibition was 1.49%.

For `COC(=O)C1=C(C)N(Cc2ccccc2C(F)(F)F)C(=NCC2CC2)NC1c1cccc(Cl)c1` (centres undefined), the inhibition is 0.63%.

Turning to `O/N=C1\CC2(Cc3nonc31)OCCO2`, the inhibition was 0.95%.

Turning to `O=S1(=O)c2c(cccc2N2CCCC2)O[C@H](COCc2ccccc2)CN1C1CC1`, the inhibition is 2.78%.

Consider `CC(C)[C@@H](C)/C=C/[C@@H](C)[C@H]1CC[C@@H]2[C@]1(C)CCC1[C@]23C=C[C@]2(C[C@@H](O)CC[C@]12C)N(c1ccc([N+](=O)[O-])cn1)O3` (some centres undefined), for which the inhibition was -0.39%.

Regarding `COc1cccc(-c2cc(CNC(=O)[C@@H](Cc3ccccc3)NC(=O)[C@H]3O[C@@H](n4cnc(C(N)=O)n4)[C@H](O)[C@@H]3O)no2)c1`, the inhibition was 2.06%.

Regarding `COc1cccc(-c2cnc(C(O)c3ccccc3OC)[nH]2)c1` (centres undefined), the inhibition is -1.64%.

Turning to `CN1C(=O)C(Br)(Br)CC1c1cccnc1` (centres undefined), the inhibition was 2.07%.

As for `CC(C)(C)C(c1nc2ccccc2[nH]1)n1c(Cc2csc3ccccc23)nc2ccccc21` (centres undefined), the inhibition is -0.16%.

As for `O=C(c1ccccn1)c1ncc(C(F)(F)F)cc1Cl`, the inhibition was 2.12%.

`C=CCN=C1NC(c2ccccc2)C(C(=O)OC)=C(C)N1Cc1ccc(C(F)(F)F)cc1` (centres undefined): the inhibition is 3.49%.

Turning to `CC1(C(=O)NS(=O)(=O)c2ccccc2)CCN1C(=O)c1ccccc1` (centres undefined), the inhibition was 2.52%.

Regarding `C=CCn1c(=O)c(C(=O)Nc2ncccc2O)c(O)c2ccccc21`, the inhibition was 3.7%.

For `Cc1cccc(NC(=O)Cn2cc(C(=O)c3ccco3)c3ccccc32)c1`, the inhibition is 16.3% (active).

For `C=CC1=CCN(S(=O)(=O)C(C)(C)C)[C@@H]1CCO`, the inhibition is 1.03%.

With `CCN(CC)S(=O)(=O)c1ccc(N2CCCC2)c(NC(=O)c2ccc([N+](=O)[O-])o2)c1`, the inhibition is 0.78%.

For the compound `C=CCNC(=O)CSc1nc2sc(C)c(C)c2c(=O)[nH]1`, the inhibition is 97.6% (active).

Turning to `Cc1cccc(NS(=O)(=O)c2cccc(C(=O)NNC(=O)c3ccccc3O)c2)c1`, the inhibition was 5.15%.

In the case of `CC(NC(=S)Nc1ccccc1)C1COc2ccccc2O1` (centres undefined), the inhibition is 4.25%.

Take `Oc1c(Cl)cc(Cl)c(Cl)c1Cc1c(O)c(Cl)cc(Cl)c1Cl`: the inhibition was 17.2% (active).

For the compound `Oc1cccc(/C=N/Nc2ccc(Cl)nn2)c1O`, the inhibition is 13.1% (active).

Turning to `CC1CCN(C(=O)c2ncn3c2C(=O)N[C@@H](C)C3)CC1`, the inhibition was 0.88%.

Regarding `Cc1ccc(NC(=O)N2c3ccccc3SC2c2ccco2)c(C)c1` (centres undefined), the inhibition was 5.53%.

With `COc1cc(NC(=O)CSc2ccc(-c3cccnc3)nn2)cc(OC)c1`, the inhibition is 0.39%.

`CCCOc1ccc(Cl)cc1Nc1nc(NCCO)nc(N2CCCC2)n1`: the inhibition is 0.63%.

With `CCOC(=O)Cn1c2c(n(-c3ccc(F)cc3)c1=O)C=C(c1ccccc1)[C@@H](C)C(C(=O)N(C)C1CCCCC1)=C2`, the inhibition was 3.33%.

Regarding `O=C(CO/N=C/c1ccccc1O)NNC(=O)c1ccccc1Cl`, the inhibition is 0.32%.

As for `Nc1[nH]c(C(=O)c2ccc(Br)cc2)c(-c2ccc3c(c2)OCO3)c1C(=O)NCCc1c[nH]c2ccccc12`, the inhibition is -1.27%.

For `CN1CCCc2nc(-c3ccccc3)ccc21`, the inhibition was 2.87%.

Take `O=C(Nc1ccc(Br)cn1)c1ccc([N+](=O)[O-])cc1Cl`: the inhibition is 1.57%.

With `O=C(NNS(=O)(=O)Cc1ccccc1)c1ccc([N+](=O)[O-])cc1`, the inhibition was 4.99%.

As to `O=C(NCc1ccccc1)[C@H]1CCCN1C(=O)[C@H]1CCCN1C(=O)N1CCOCC1`, the inhibition was 1.72%.

For `CN(NS(=O)(=O)c1cccs1)c1ncc(C(F)(F)F)cc1Cl`, the inhibition was 1.24%.

Regarding `CCNC(=S)N(CCc1c(C)[nH]c2ccc(C)cc12)Cc1ccco1`, the inhibition is 13.2% (active).

For the compound `Cc1cc(N2CCN(C(=O)OC(C)(C)C)C[C@H]2C)ccc1N1CCN(Cc2ccccc2)[C@H](C)C1`, the inhibition was 7.28%.

Regarding `C[C@H](O)[C@@H]1C(=O)N2CCc3c([nH]c4c(-c5ccc6c(c5)OCO6)cccc34)[C@@H]2C[C@@H]1N(C)C(=O)c1ccco1`, the inhibition was 4.12%.

For `CN[C@H]1C[C@H]2c3[nH]c4c(-c5ccccc5)cccc4c3CCN2C(=O)[C@H]1[C@H](C)O`, the inhibition is 1.58%.

For the compound `NC(=S)NN=Cc1ccc(OC(=O)COc2cc(Cl)c(Cl)cc2Cl)cn1`, the inhibition is 11.6% (active).

As for `O=C(NNC(=O)c1ccccc1O)c1ccccc1O`, the inhibition was 30% (active).

On to `NC1=NC(=O)C(Cc2cccc(Cl)c2)S1` (centres undefined), for which the inhibition was 2.84%.

Take `O=c1[nH]c(-c2ccccc2)cn1C1CCN(Cc2ccc(-c3nc4ccc(F)cc4nc3-c3ccccc3)cc2)CC1`: the inhibition was 0.95%.

As to `Nc1nc2c(ncn2[C@@H]2O[C@H](C(=O)N[C@@H](Cc3ccccc3)C(=O)NCc3ccccc3)[C@@H](O)[C@H]2O)c(=O)[nH]1`, the inhibition is 3.17%.

As for `C[C@H](CO)N1C[C@H](C)[C@@H](CN(C)C(=O)Nc2ccccc2F)OCc2cn(nn2)CCCC1=O`, the inhibition was 0.72%.

For the compound `Cc1ccc(C)c(CN2CCC(CNC(=O)C3CCCN(c4ncnc5c4nc4n5CCCCC4)C3)CC2)c1` (centres undefined), the inhibition is 3.47%.

Consider `O=C(Nc1c(Cl)c(C2CC2)nn1-c1ccccc1)C(Cl)(Cl)Cl`, for which the inhibition is 1.86%.

Turning to `Cc1cn(C2C=CC(CO)O2)c(=O)[nH]c1=O` (centres undefined), the inhibition was 19.9% (active).

In the case of `CC[C@H](C)[C@H]1CNC(=O)C(=O)N1CC1CCN(CCc2ccc(OC)c(OC)c2)CC1`, the inhibition was 1.03%.

For the compound `CN(C)[C@@H]1C(=O)C(C(N)=O)=C(O)[C@@]2(O)C(=O)C3=C(O)c4c(O)ccc(Cl)c4[C@@H](O)[C@H]3C[C@@H]12`, the inhibition was 102% (active).
